# Laboratory results taken from ChEMBL document CHEMBL3433997, “St. Jude Leishmania screening dataset” (2016).
# Assays:
# Format in all cases: functional
# [1] = molecular target: Solute carrier family 2, facilitated glucose transporter member 1 (Homo sapiens) (UniProt P11166); assay: ST_JUDE_LEISH: Cytotoxicity at 2uM final concentration against transgenic Leishmania Mexicana promastigotes LmGLUT1 that are glucose transport deficient and complemented with the human glucose transporter GLUT1. Activity is measured by DNA content using SYBR green in vitro
# Chain of Solute carrier family 2, facilitated glucose transporter member 1 (Homo sapiens) (P11166 whole entry): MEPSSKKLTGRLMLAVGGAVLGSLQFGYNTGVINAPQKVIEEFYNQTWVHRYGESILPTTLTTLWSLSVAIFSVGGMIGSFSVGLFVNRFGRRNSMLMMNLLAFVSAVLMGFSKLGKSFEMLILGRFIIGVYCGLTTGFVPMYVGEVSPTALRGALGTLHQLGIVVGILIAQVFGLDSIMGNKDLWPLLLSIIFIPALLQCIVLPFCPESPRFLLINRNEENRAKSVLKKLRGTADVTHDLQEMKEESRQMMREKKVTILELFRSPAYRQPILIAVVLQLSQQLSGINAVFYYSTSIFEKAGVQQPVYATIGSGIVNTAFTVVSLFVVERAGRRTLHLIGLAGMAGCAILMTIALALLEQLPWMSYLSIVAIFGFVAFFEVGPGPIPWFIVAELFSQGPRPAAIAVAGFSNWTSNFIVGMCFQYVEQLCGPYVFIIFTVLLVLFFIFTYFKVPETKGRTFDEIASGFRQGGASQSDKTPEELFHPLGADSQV
# [2] = molecular target: Hexose transporter 1 (Plasmodium falciparum) (UniProt O97467); assay: ST_JUDE_LEISH: Cytotoxicity at 2uM final concentration against transgenic Leishmania Mexicana promastigotes LmPfHT that are glucose transport deficient and complemented with the Plasmodium falciparum hexose transporter. Activity is measured by DNA content using SYBR green in vitro
# [3] = molecular target: Glucose transporter (Leishmania mexicana) (UniProt O61059); assay: ST_JUDE_LEISH: Cytotoxicity at 2uM final concentration against transgenic Leishmania Mexicana promastigotes LmGT2 that are glucose transport deficient and complemented with the L. Mexicana glucose transporter 2. Activity is measured by DNA content using SYBR green in vitro
SMILES,inhibition [1],inhibition [2],inhibition [3]
COc1ccc2[nH]c(C)cc(=NN=Cc3ccccc3Cl)c2c1,5.14%,5.23%,1.92%
Oc1ccccc1CNC1CCCCC1NCc1ccccc1O (stereo not given),7.77%,9.96%,4.48%
O=C(c1cccs1)N1CCN(c2ccc([N+](=O)[O-])c(NC3CC3)c2)CC1,1.35%,0.57%,1.6%
CC(C)c1cccc(OCC2CCN(c3ncc(C(=O)Nc4ccccc4)cc3Cl)CC2)c1,2.96%,1.07%,-2.66%
CN1CCN(c2ccnc3ccc(NC(=O)Nc4cccc5c(C#N)cccc45)cc23)CC1,2.25%,2.35%,2.75%
Cc1ccc(NC(=O)c2ccc3ncccc3c2)cc1OC1CCN(Cc2ccsc2)CC1,3.79%,3.4%,2.95%
COc1ccc(CCN2CCC(NCc3cccc(N(C)C)c3)CC2)cc1,-2.94%,2.54%,-1.51%
O=C(Cc1cccc(Cl)c1)Nc1cccc(-c2c[nH]c3nc(Nc4ccccc4)ncc23)c1,3.42%,-0.54%,0.7%
O=C(/C=C/c1ccc(Cl)c(Cl)c1)NCCCCCCN1CCCN(C(=O)Nc2cccc(Cl)c2)CC1,-1.03%,0.08%,-2.92%
CCc1cccc(OCCCON2C(=N)N=C(N)NC2(C)C)c1,7.55%,9.83%,8.16%
CC(C)N1CCN(CCCNc2c3ccccc3nc3ccccc23)CC1,40.1%,58%,19%
O=C(Nc1nc2cc(S(=O)(=O)NCCc3ccc(F)cc3)ccc2n1CCCn1ccnc1)c1ccc(Cl)cc1,1.74%,2.83%,1.86%
CC(=O)c1sc2ccccc2c1O,-1.09%,-1%,1.24%
O=C(Cc1c[nH]cn1)Nc1cccc(-c2ccc(-c3nc4cc(C(F)(F)F)ccc4[nH]3)cc2)c1,3.54%,3.75%,1.97%
NC1CCCN(Cc2ccc(-c3cccc(-c4nc5cc(F)ccc5[nH]4)c3)cc2)C1 (stereo not given),-0.79%,0.23%,-1.33%
Cc1cc(N2CCN(C3CCCCC3)CC2)nc2cccc(O)c12,-1.8%,-0.66%,0.33%
Cc1cc(-c2ccnc(Nc3cccc(C#N)c3)n2)cc(C)c1O,13.8%,16%,7.83%
N=C(N)NN=Cc1c[nH]c2ccc(-c3ccccc3)cc12,0.57%,0.13%,1.34%
CN(C)Cc1ccc(CNC2CCN(Cc3ccccc3Cl)CC2)cc1,18.4%,13.8%,13.4%
Cc1nc(C)c(-c2ccc(C(F)(F)F)cc2)c(O)c1Br,2.72%,1.79%,0.77%
O=C(NCc1ccccc1)c1nn(CCCN2CCC(N3CCCC3)CC2)cc1-c1ccc(Cl)c(Cl)c1,4.94%,0.77%,0.9%
CCCC(CNCc1cccc(C)c1)CNc1cc(=O)c2ccccc2[nH]1 (stereo not given),10.9%,11.9%,11.9%
CCCCNCCOc1ccc(-c2nc(-c3ccccc3)c(-c3ccccc3)[nH]2)cc1,1.09%,-0.08%,0.53%
Cc1cc2c(cc1Cl)N(C(=O)Nc1cc(F)cc(-c3cncnc3)c1)CC2,9.04%,5%,2.7%
Cc1nc(C)c(-c2ccc(Oc3ccc(Cl)c(Cl)c3)cc2)c(O)c1Cl,1.91%,1.63%,2.1%
